Here are results for nine compounds from PubChem BioAssay (Tox21).

The nature of assay [1]: A CellTox Green Cytotoxicity Assay to monitor cytotoxicity in HEK293 cells - 32 hour (AID 1224881). Further: nearly all actives have a fitted effect of over 40% in size. Further: potency means the concentration at half of the fitted maximal effect. In outline:
(§1)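 Read-out: fluorescence of a cell-impermeant cyanine dye staining DNA of dead cells, proportional to cytotoxicity. HEK293, 600 cells/well with reagent, compound (23 nL DMSO) added after 5 h; reads at 0, 8, 16, 24, 32, 40 h.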

The nature of assay [2]: A CellTox Green Cytotoxicity Assay to monitor cytotoxicity in HepG2 cells - 0 hour (AID 1224882). Further: nearly all actives have a fitted effect of over 35% in size. The method in brief: (§2)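 HepG2, 600 cells/well premixed w/ CellTox Green; 5 h settle, 37 C/5% CO2; pintool cpd add (DMSO); 37 C, 40 h; fluorescence read at 0, 8, 16, 24, 32, 40 h.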
The nature of assay [3]: A CellTox Green Cytotoxicity Assay to monitor cytotoxicity in HepG2 cells - 32 hour (AID 1224883). Further: nearly all actives have a fitted effect of over 50% in size. Further: potency means the concentration at half of the fitted maximal effect. In outline:
as §2

The nature of assay [4]: A CellTox Green Cytotoxicity Assay to monitor cytotoxicity in HEK293 cells - 8 hour (AID 1224884). Further: nearly all actives have a fitted effect of over 35% in size. In outline:
as §1

Assay [5] is described as follows: qHTS RealTime-Glo MT Cell Viability Assay in HepG2 cells - 16 hour (AID 1224885). Further: nearly all actives have a fitted effect of over 50% in size. The method in brief: (§3)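 Viability was tracked continuously by NanoLuc luminescence from prosubstrate reduced by living HepG2 cells, at successive time points over 40 h of compound exposure. Cells with reagent were preincubated 5 h at 37 °C before compound addition.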
On the technique in general: qHTS replaces the single test concentration by a dilution series.

A short description of assay [6]: qHTS RealTime-Glo MT Cell Viability Assay in HEK293 cells - 24 hour (AID 1224886). Further: nearly all actives have a fitted effect of over 50% in size. Further: potency means the concentration at half of the fitted maximal effect. In outline: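 Viability tracked continuously by luminescence as live cells reduce a prosubstrate for NanoLuc; HEK293 cells preincubated 5 h, compound-treated at 37 C, and read at 0, 8, 16, 24, 32 and 40 h.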
Assay [7] is described as follows: qHTS RealTime-Glo MT Cell Viability Assay in HEK293 cells - 8 hour (AID 1224887). Further: nearly all actives have a fitted effect of over 50% in size. Further: potency means the concentration at half of the fitted maximal effect. The method in brief: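 Luminescence readout at each listed time point; HEK293, 600 cells/well, RealTime-Glo MT reagent added with cells; compounds pinned (23 nL in DMSO) after 5 h at 37 C; continuous culture at 37 C.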
Assay [8] can be described thus: A CellTox Green Cytotoxicity Assay to monitor cytotoxicity in HEK293 cells - 16 hour (AID 1224888). Further: nearly all actives have a fitted effect of over 35% in size. The method in brief:
as §1

A short description of assay [9]: qHTS RealTime-Glo MT Cell Viability Assay in HepG2 cells - 0 hour (AID 1224889). Further: nearly all actives have a fitted effect of over 50% in size. In outline: as §3
The nature of assay [10]: qHTS assay to identify small molecule antagonists of the androgen receptor (AR) signaling pathway using the MDA cell line in the presence of 0.5 nM R1881 - cell viability counter screen (AID 1259242). Further: nearly all actives have a fitted effect of over 45% in size. In outline:
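Live-cell protease fluorescence, CellTiter-Fluor, 30 min at 37C. Cells: MDA-kb2, 3,000/well, preincubated 5 hr. Compounds plus 0.5 nM R1881 final, 16 hr, 37C, 0% CO2.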

Assay [11] in a line: qHTS assay to identify small molecule HDAC inhibitors (AID 1259364). Further: potency means the concentration at half of the fitted maximal effect.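 Further: wild-type HCT-116 cells with endogenous class I/II HDAC activity; nearly all actives have a fitted effect of over 45% in size.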 In outline: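 HCT-116 (wild type), 1,500 cells/well, overnight; compound 2 hr 37C 5% CO2; HDAC-Glo I/II reagent 30 min RT; luminescence readout.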
Assay [12] is described as follows: qHTS assay to identify small molecule HDAC inhibitors - cell viability counter screen (AID 1259365). The method in brief:
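Wild-type HCT-116 cells, 1,500/well, cultured overnight, then compound-treated 2 h at 37 C. Viability measured as ATP luminescence with CellTiter-Glo after 30 min at room temperature.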

Assay [13] is described as follows: qHTS assay to identify small molecule agonists of the sonic hedgehog signaling (Shh) pathway - cell viability counter screen (AID 1259366). Further: nearly all actives have a fitted effect of over 50% in size. Further: potency means the concentration at half of the fitted maximal effect. The method in brief:
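NIH/3T3-derived Gli1-Luc reporter cells, 2,000 per well, received compound after 4 h and were treated about 23 h at 37C. Viability measured in the same wells by CellTiter-Fluor fluorescence after 1 h.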

Assay [14] is described as follows: qHTS assay to identify small molecule antagonists of the sonic hedgehog signaling (Shh) pathway - cell viability counter screen (AID 1259367). Further: nearly all actives have a fitted effect of over 55% in size. Further: potency means the concentration at half of the fitted maximal effect. In outline:
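Conditioned medium drove Shh signaling in 3T3 Gli1-Luc cells exposed to compounds at 37C and 5% CO2. Viability was determined from CellTiter-Fluor fluorescence, with reagent incubated 1 hr after 23 hr of treatment.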

The nature of assay [15]: qHTS assay to identify small molecule agonists of the sonic hedgehog signaling (Shh) pathway (AID 1259368; calls by dose curve;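 further: NIH/3T3-derived 3T3Gli1-Luc cells carrying a stable Gli1-driven firefly luciferase reporter; series mostly up to about 92 µM; nearly all actives have a fitted effect of over 15% in size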). The method in brief:
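Read-out: firefly luciferase luminescence from a Gli1 response element reporter stably integrated in NIH/3T3-derived 3T3Gli1-Luc cells, measured 30 min at room temperature after reagent addition. Compound exposure lasted 24 hr at 37 C, 5% CO2.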

The nature of assay [16]: A CellTox Green Cytotoxicity Assay to monitor cytotoxicity in HepG2 cells - 8 hour (AID 1224890). Further: nearly all actives have a fitted effect of over 45% in size. The method in brief:
as §2

A short description of assay [17]: qHTS assay to identify small molecule antagonists of the estrogen receptor alpha (ER-alpha) signaling pathway using the BG1 cell line in the presence of 0.1 nM 17-beta-estradiol - cell viability counter screen (AID 1259241). Further: nearly all actives have a fitted effect of over 40% in size. Further: potency means the concentration at half of the fitted maximal effect. In outline: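 VM7Luc4E2 cells (endogenous full-length ER-alpha, 4xERE-luciferase), cultured 5 days in charcoal-stripped serum, exposed to compounds with 0.1 nM 17beta-estradiol (final) for 22 hr at 37C. Viability read in same wells as live-cell protease fluorescence after 30 min.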

Assay [18] has as its target Estrogen receptor (Homo sapiens) (UniProt P03372). The assay can be described thus: qHTS assay to identify small molecule antagonists of the estrogen receptor alpha (ER-alpha) signaling pathway using the BG1 cell line in the presence of 0.1 nM 17-beta-estradiol (AID 1259244). Further: nearly all actives have a fitted effect of over 50% in size. Further: potency means the concentration at half of the fitted maximal effect. The method in brief: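 Luminescence after ONE-Glo (30 min, room temperature) measured ERE-luciferase activity in VM7Luc4E2 cells treated 22 h with compound and 0.1 nM final 17beta-estradiol as stimulator.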

A short description of assay [19]: qHTS assay to identify small molecule phospholipidosis (PLD) inducers (AID 1259344; active means well fitted curve in the direction sought with a large enough effect; an effect the other way counts as inactive or inconclusive). The method in brief:
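After 4 h attachment on collagen I, HepG2 cells were dosed with compound alongside LipidTOX Red, kept 24 h at 37 C, fixed, and imaged for lamellar phospholipid pits.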

Assay [20] has as its target Androgen receptor (Homo sapiens) (UniProt P10275). The assay can be described thus: qHTS assay to identify small molecule antagonists of the androgen receptor (AR) signaling pathway using the MDA cell line in the presence of 0.5 nM R1881 (AID 1259243). Further: nearly all actives have a fitted effect of over 50% in size. The method in brief: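 MDA-kb2, MMTV-luc (AR/GR elements); 3,000 cells/well; cpd + 0.5 nM R1881 final; 16 hr 37C, 0% CO2; ONE-Glo 30 min RT; luminescence.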

“And” between values parts separate entries of the source, which are not always exact repeats. Equal entries are not always repeated. Unmarked numbers belong to inactive results. Results filed as inconclusive are left out. The source made the active and inactive calls. Unless noted, the call rests on the fitted dose curve; in most records, active means well fitted curve in the direction sought with a large enough effect in the repeat runs; inconclusive means weak or mixed curves; inactive means no such curve, though single readings can be large; an effect the other way counts as inactive or inconclusive.

Sequence of Estrogen receptor (Homo sapiens) (P03372 whole entry, looked up): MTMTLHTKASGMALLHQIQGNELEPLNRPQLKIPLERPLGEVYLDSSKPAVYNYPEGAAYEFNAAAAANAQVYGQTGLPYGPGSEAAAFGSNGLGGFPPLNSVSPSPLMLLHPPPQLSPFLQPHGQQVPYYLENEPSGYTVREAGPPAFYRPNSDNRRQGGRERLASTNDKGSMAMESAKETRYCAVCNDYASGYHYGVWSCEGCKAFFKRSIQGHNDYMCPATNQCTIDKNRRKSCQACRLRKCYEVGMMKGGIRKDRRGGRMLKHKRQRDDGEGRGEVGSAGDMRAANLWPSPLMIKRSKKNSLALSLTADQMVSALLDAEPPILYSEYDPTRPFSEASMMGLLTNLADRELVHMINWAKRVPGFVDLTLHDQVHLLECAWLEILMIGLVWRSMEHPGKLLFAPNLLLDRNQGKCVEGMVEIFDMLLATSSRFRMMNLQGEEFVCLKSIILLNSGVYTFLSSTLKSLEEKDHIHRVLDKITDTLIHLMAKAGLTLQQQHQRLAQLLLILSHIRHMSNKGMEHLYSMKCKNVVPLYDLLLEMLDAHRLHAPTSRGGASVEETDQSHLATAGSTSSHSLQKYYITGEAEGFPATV
Sequence of Androgen receptor (Homo sapiens) (P10275 whole entry, looked up): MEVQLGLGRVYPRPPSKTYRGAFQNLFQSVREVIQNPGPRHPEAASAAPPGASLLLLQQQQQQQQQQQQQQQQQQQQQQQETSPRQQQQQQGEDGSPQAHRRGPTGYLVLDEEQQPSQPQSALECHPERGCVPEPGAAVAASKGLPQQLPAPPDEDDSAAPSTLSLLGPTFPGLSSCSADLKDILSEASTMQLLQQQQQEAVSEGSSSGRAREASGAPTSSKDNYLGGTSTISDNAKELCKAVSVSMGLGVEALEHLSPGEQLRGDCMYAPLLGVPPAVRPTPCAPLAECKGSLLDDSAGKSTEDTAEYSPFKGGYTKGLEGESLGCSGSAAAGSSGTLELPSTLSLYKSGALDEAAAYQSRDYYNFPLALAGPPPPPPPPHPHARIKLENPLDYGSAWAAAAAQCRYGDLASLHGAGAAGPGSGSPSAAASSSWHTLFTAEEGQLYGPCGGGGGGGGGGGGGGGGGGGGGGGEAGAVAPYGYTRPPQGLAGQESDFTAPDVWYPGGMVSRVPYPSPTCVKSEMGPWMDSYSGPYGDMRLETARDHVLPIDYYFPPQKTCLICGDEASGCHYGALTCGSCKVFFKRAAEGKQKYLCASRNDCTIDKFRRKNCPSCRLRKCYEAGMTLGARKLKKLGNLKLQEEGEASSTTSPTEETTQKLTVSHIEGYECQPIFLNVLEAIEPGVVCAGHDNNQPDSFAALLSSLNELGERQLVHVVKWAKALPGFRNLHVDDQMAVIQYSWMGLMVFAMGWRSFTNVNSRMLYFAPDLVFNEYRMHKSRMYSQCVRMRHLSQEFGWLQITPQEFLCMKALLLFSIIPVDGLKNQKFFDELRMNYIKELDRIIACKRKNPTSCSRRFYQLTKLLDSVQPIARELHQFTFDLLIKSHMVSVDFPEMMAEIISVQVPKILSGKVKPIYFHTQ

Take `CN1CCCC(n2nc(Cc3ccc(Cl)cc3)c3ccccc3c2=O)CC1` (configuration not stated): the Potency is 30.1 µM (active) in assay [1]; 23.9 µM (active) in assay [3]; 8.49 µM (active) in assay [6]; 7.56 µM (active) in assay [7]; 10.6 µM (active) in [13]; 10.6 µM (active) in assay [14]. Moreover, the Potency entry in assay [2], in [4], in [5], in assay [8], in [9] and in assay [10] was “inactive” in each case. Also, the Potency result in assay [11], in [12] and in assay [15] was “inactive” each time.
For `O=C1CCCCCCCCCCOCCCCO1`, the Potency in assay [1] was 49 µM (active). Also, the Potency entry in [2], in assay [3], in assay [4], in [5], in [6] and in assay [7] was “inactive” throughout. Further, the Potency result in assay [8], in [9], in [16], in [17], in assay [11] and in assay [12] was “inactive” throughout. In addition, the Potency entry in [13], in assay [14] and in assay [15] was “inactive” each time.
As to `O=c1c(O)c(-c2ccc(O)cc2)oc2cc(O)cc(O)c12`, the Potency entry in [1], in [2], in assay [3], in assay [4], in [5] and in [8] was “inactive” each time. In addition, the Potency result in assay [9], in assay [16], in assay [17], in assay [10], in assay [12] and in assay [13] was “inactive” each time. Also, the Potency entry in assay [15] was “inactive”. In addition, the Potency in assay [11] was 21.6 µM (active) and 16.4 µM (active); in assay [14] it was 48.4 µM (active).
Consider `O=[N+]([O-])c1ccc(O/N=C/c2cc(Br)c(O)c(Br)c2)c([N+](=O)[O-])c1`, for which the Potency result in [1], in [2], in [3], in assay [4], in [5] and in assay [9] was “inactive” each time. Further, the Potency result in assay [12] and in assay [15] was “inactive” in each case. Also, the Potency in assay [17] was 24.2 µM (active); in assay [18], 30.5 µM (active).
Turning to `Cc1ccc2c(Br)cc(Br)c(O)c2n1`, the Potency result in [1], in assay [2], in assay [3], in assay [4], in assay [5] and in assay [7] was “inactive” in each case. The Potency entry in [8], in assay [9], in [16], in [17], in assay [19] and in assay [11] was “inactive” in each case. Also, the Potency result in assay [12] and in assay [14] was “inactive” in each case.
On to `CCCCCC#CC(=O)OC`, for which the Potency entry in assay [1], in [2], in assay [3], in assay [4], in [5] and in assay [7] was “inactive” throughout. The Potency entry in [8], in assay [9], in assay [16], in assay [17], in assay [10] and in assay [18] was “inactive” each time. Also, the Potency entry in assay [11], in assay [12], in assay [13], in [14] and in assay [15] was “inactive” throughout.
On to `C=COCC(C)C`, for which the Potency entry in [1], in [2], in assay [3], in assay [4], in assay [5] and in [9] was “inactive” throughout. For the same compound, the Potency result in [16], in [17], in assay [18], in assay [11], in assay [12] and in assay [13] was “inactive” throughout. In addition, the Potency entry in assay [14] and in assay [15] was “inactive” each time.
For the compound `Cc1cccc(O)c1N`, the Potency entry in [1], in [2], in assay [3], in assay [4], in assay [5] and in [7] was “inactive” each time. Also, the Potency entry in assay [8], in [9], in assay [16], in assay [10], in assay [11] and in assay [12] was “inactive” in each case. Moreover, the Potency entry in assay [15] was “inactive”. The Potency in [17] and in assay [14] was 61.8 µM (active) throughout.
With `NC(=O)c1ccncc1`, the Potency result in [1], in [2], in assay [3], in assay [4], in assay [5] and in [7] was “inactive” each time. In addition, the Potency entry in [8], in assay [9], in [16], in assay [17], in [20] and in [11] was “inactive” in each case. For the same compound, the Potency result in assay [12], in assay [13], in assay [14] and in assay [15] was “inactive” in each case.
